D1 antagonist: blocks dopamine activation of the human D1 receptor | P21728 | HEK293 TREx D1 cells, calcium flux, dopamine EC80; active compounds read low | activity change, negative = inhibition, % at 10 µM | 3.2% of 360,000 active | AID 504652; in the data active = activity change below about -30%; note: % is set by controls: 0 for no effect and ±100 for the full control effect
Target sequence (P21728 whole entry, looked up): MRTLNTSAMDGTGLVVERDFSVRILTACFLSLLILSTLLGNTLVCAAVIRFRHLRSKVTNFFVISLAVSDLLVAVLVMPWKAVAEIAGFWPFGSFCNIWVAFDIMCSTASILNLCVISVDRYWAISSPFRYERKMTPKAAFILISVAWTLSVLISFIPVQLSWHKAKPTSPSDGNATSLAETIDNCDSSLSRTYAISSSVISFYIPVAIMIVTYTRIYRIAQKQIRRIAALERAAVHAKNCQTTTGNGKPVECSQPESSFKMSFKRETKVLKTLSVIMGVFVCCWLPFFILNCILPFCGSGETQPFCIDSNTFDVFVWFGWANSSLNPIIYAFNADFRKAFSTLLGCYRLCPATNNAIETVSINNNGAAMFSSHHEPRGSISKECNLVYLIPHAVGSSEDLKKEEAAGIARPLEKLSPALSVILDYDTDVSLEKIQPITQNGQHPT
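Kinetic fluorescence of a calcium dye serves as the read-out. D1-expressing Hek293 Trex cells, induced overnight at 30 C, are exposed to compound for 180 s before an EC80 dopamine addition, then read 180 s further.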
D1 ag: activates the human D1 dopamine receptor | activation, % at 2 µM | HEK293 T-REx D1 cells, calcium flux, agonist mode | 1% of 360,000 active | AID 504660; in the data active = activation above about 30%; note: 0% is about no effect
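Agonism was scored from calcium flux recorded over 180 s (1 read/s) after pintool compound addition, following a 10-cycle baseline. Cells were inducible force-coupled HEK293 TREx D1, plated overnight at 30 C and loaded with no-wash calcium dye.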
D3 ag: D3 dopamine receptor (human) agonism; AID 652048; 0.58% of 410,000 active; max activation, %; D3R DiscoveRx beta-arrestin cells, luminescence, 90 min; in the data active = max activation above about 30%; note: 0% is about no effect
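Cells at 1500/well, incubated overnight, then treated with pinned compounds (dopamine as control) for 90 min at 37 degrees C. DiscoveRx reagent added for 30 - 60 minutes at room temperature; luminescence read.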
D1 PAM: enhances dopamine response at the human D1 receptor. HEK293 TREx D1 cells, calcium flux, dopamine EC20 potentiation. potentiation, % at 10 µM. 0.036% of 360,000 active. P21728. AID 504651; in the data active = potentiation above about 30%; note: 0% is about no effect
DRD3 antagonist: antagonists of human D3 dopamine receptor; P35462; D3R cells, DiscoveRx beta-arrestin luminescence, antagonist mode; active compounds read low; max response, negative = inhibition, %; 2.5% of 360,000 active; AID 652054; in the data active = max response below about -50%; inconclusive = no clear call, values can overlap the other calls; note: % is set by controls: 0 for no effect and ±100 for the full control effect
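Cells plated overnight at 1500 cells/well, then exposed to library compounds with dopamine controls for 90 minutes at 37 degrees C. DiscoveRx reagent added for 30–60 minutes at room temperature; luminescence read, quantitative HTS format.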
Numbers without * were called inactive. Most compounds without a hit are left out; they make up all but 6% or so of the library.

`CC(C)c1ccc(NC(=O)NCc2ccccn2)cc1` gave D1 antagonist -33.9*, D1 ag 4.1, D3 ag -4.1, D1 PAM 3.5 and DRD3 antagonist -13.0.
`O=C(NCCOc1ccccc1)c1cc(C(=O)NCCOc2ccccc2)cc([N+](=O)[O-])c1` gave D1 antagonist -39.8*, D1 ag 8.6, D3 ag -9.8, D1 PAM -7.0 and DRD3 antagonist 7.8.
`O=C(Nc1ccc(F)cc1)OCCOc1ccc(Br)cc1` gave D1 antagonist -55.0*, D1 ag 6.6, D3 ag 3.0, D1 PAM 2.5 and DRD3 antagonist 14.5.
Screening CN1CCN(S(=O)C23CC4CC(CC(C4)C2)C3)CC1 (stereo not drawn) returned D1 antagonist -2.7, D1 ag 1.8, D3 ag -15.7, D1 PAM -3.0 and DRD3 antagonist -88.5*.
Screening CN(C)CCN(Cc1ccccc1)C(c1cc2ccccc2o1)c1nnnn1C(C)(C)C (stereo not drawn) returned D3 ag -7.0 and DRD3 antagonist -14.2.
For Cc1ccc2nc(-c3c[nH]c4ccccc34)c(Nc3ccccc3C)n2c1 the results were D1 antagonist -8.7, D1 ag -0.9, D3 ag 7.4 and D1 PAM 0.1.
For O=C(CCn1c(=O)c2sccc2n(Cc2cccc(F)c2)c1=O)NCc1ccc2c(c1)OCO2 the results were D1 antagonist 10.9, D1 ag 1.1, D3 ag 7.4 and D1 PAM 0.8.
`O=C(NC(=S)NCCC1=CCCCC1)c1cncc(Br)c1` gave D1 antagonist -31.8*, D1 ag -0.2, D3 ag -1.0, D1 PAM -7.0 and DRD3 antagonist 1.8.
O=C(CSc1nnc(-c2cccs2)n1-c1ccccc1)N1CCCc2ccccc21 was read as D1 antagonist 3.9, D1 ag 3.6, D3 ag -2.1, D1 PAM -5.0 and DRD3 antagonist -20.9.
Clc1cccc(Cl)c1CNCCCSc1ncccn1 was read as D1 antagonist -13.2, D1 ag 1.8, D3 ag -6.5, D1 PAM -7.0 and DRD3 antagonist -3.2.
CCN(CC)CCCOC(=O)c1ccc(OC)cc1O was read as D1 antagonist 5.3, D1 ag 6.1, D3 ag -9.9, D1 PAM 5.0 and DRD3 antagonist -22.3.
`Nc1cc(CN2C(=O)c3ccccc3C2=O)cc(Cl)c1O` gave D1 antagonist 2.8, D1 ag 0.0, D3 ag 31.4*, D1 PAM 2.2 and DRD3 antagonist 10.3.
Screening O=C(O)c1cc2cccc(S(=O)(=O)N3CCOCC3)c2cc1O returned D1 antagonist -6.9, D1 ag 1.3, D3 ag 12.3, D1 PAM -1.8 and DRD3 antagonist -53.8*.
`Cc1c(C(=O)Nc2ccc(-c3nc4cc(Cl)ccc4o3)cc2)oc2ccccc12` gave D1 antagonist -13.2, D1 ag -0.4, D3 ag -3.1 and D1 PAM 0.9.
Screening O=S1(=O)CC(c2ccccc2)=NN=C(c2ccccc2)C1 returned D3 ag 2.7 and DRD3 antagonist 7.2.
For CC(C)CCn1c(Oc2ccccc2F)nc2c1c(=O)n(C)c(=O)n2C the results were D1 antagonist -3.5, D1 ag 2.3, D3 ag 1.8 and D1 PAM 2.2.
For Cc1oc2c(C)c3oc(=O)c(CCC(=O)N4CCCCC4)c(C)c3cc2c1C the results were D1 antagonist -7.8, D1 ag 2.3, D3 ag 5.5 and D1 PAM -0.9.
Cc1ccccc1Nc1c(-c2cccc(N(C)C)c2)nc2ccc(Br)cn12 was read as D1 antagonist -12.1, D1 ag -1.3, D3 ag -9.3 and D1 PAM 2.5.
COc1ccccc1N(CC(=O)N/N=C(\C)c1cccc(Br)c1)S(C)(=O)=O was read as D1 antagonist -30.2*, D1 ag 0.4, D3 ag 0.8, D1 PAM -5.8 and DRD3 antagonist -1.7.
Screening COc1ccc(C(CNC(=O)CNC(=O)c2ccccc2Cl)N2CCCC2)cc1 (stereo not drawn) returned D1 antagonist 4.5, D1 ag 0.0, D3 ag -13.3, D1 PAM -5.8 and DRD3 antagonist 5.6.
Screening OCC[C@H]1C[C@H](O)[C@@H](O)[C@]2(Cc3ccccc3O2)O1 returned D1 antagonist 27.6, D1 ag 0.5, D3 ag 1.7, D1 PAM 0.1 and DRD3 antagonist -67.8*.
`CCCCCc1ccc(OCCCC[n+]2ccc(C)cc2)c(CCCCC)c1` gave D1 antagonist -12.1, D1 ag 202.1*, D3 ag -4.9, D1 PAM 20.2 and DRD3 antagonist -5.9.
COc1cc(CN2CC(=O)N(c3ccc(C)c(C)c3)C2=S)cc(OC)c1OC was read as D1 antagonist 3.3, D1 ag 5.8, D3 ag 3.1, D1 PAM 4.0 and DRD3 antagonist 48.6.
`CCOC(=O)C1CCN(CC(=O)N2CCc3ccccc32)CC1` gave D1 antagonist -0.5, D1 ag 4.6, D3 ag -25.2, D1 PAM -9.9 and DRD3 antagonist -74.4*.
Screening C/C(=N\NC(=O)c1cccc(Br)c1)c1ccccn1 returned D1 antagonist 1.4, D1 ag 2.0, D3 ag -8.1, D1 PAM 2.8 and DRD3 antagonist -52.8*.
Screening Cc1ccc(-c2cnc(C(O)c3cccc(Cl)c3)[nH]2)cc1 (stereo not drawn) returned D3 ag -1.2 and DRD3 antagonist -1.1.
Screening COc1ccc(CN(C(=O)c2ccccc2F)C2CCS(=O)(=O)C2)cc1 (stereo not drawn) returned D1 antagonist 7.6, D1 ag 0.6, D3 ag -7.2 and D1 PAM -1.2.
For COc1ccc(CNCc2c(C(=O)O)c(C)n(Cc3ccc(Cl)cc3)c2C)c(OC)c1 the results were D1 antagonist -20.4, D1 ag -1.7, D3 ag -12.6 and D1 PAM -1.4.
`C=CCn1c(N)cc(=O)nc1SCC(=O)N1CCN(c2ccc(F)cc2)CC1` gave D1 antagonist -0.5, D1 ag -2.0, D3 ag -8.1, D1 PAM 1.6 and DRD3 antagonist -153.0*.
Screening Cc1ccc(OCC(=O)N(Cc2ccco2)Cc2ccco2)cc1 returned D1 antagonist -15.2, D1 ag 2.0, D3 ag 3.9 and D1 PAM -1.6.
COc1ccc(CC(C)CC(=O)NCCc2ccc(OC)c(OC)c2)cc1 (stereo not drawn) was read as D1 antagonist -74.8*, D1 ag 1.3, D3 ag 1.9, D1 PAM -1.8 and DRD3 antagonist 24.2.
`O=C(c1ccc(COc2ccc(Cl)cc2)o1)N1CCN(Cc2ccc3c(c2)OCO3)CC1` gave D1 antagonist -42.9*, D1 ag 10.7, D3 ag -17.3, D1 PAM -11.4 and DRD3 antagonist -18.8.
`Nc1ccccc1OCCOc1ccccc1N` gave D1 antagonist -3.5, D1 ag 1.6, D3 ag 1.4, D1 PAM 3.8 and DRD3 antagonist -26.6.
